Where a name gives a salt, the structure may show the parent alone.

Results on 40 molecules are retold here after the supplement of paper PMC10981050.

The test system of this assay is MARIMO. The experiment in a line: cell viability relative to vehicle control; higher = less cytotoxic. The following applies: 10 µM; SRSF2 genotype: SRSF2 P95H/wt. The gist of the method: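 Screening covered the Selleck bioactive, kinase and epigenetic probe libraries, less identity-inconsistent compounds, on CRISPR-edited mutant clones and isogenic wild-type clones of four leukaemia lines. Cells, at 2000 per well in 50 µL medium, received a single 10 µM acoustically dispensed dose. After 48 h the supernatant was removed and CellTiter-Glo luminescence was read. Viability was analysed in Genedata Screener as percent of the on-plate vehicle control.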
The cell viability is a read-out of living cells in per cent, often relative to untreated cells. As for `NC(=O)[C@@H](CCC(F)(F)F)N(Cc1ccc(-c2ncon2)cc1F)S(=O)(=O)c1ccc(Cl)cc1`, the cell viability was determined as 84.8%.

As to `COc1c/c(=C2\C=c3ccccc3=N2)[nH]/c1=C\c1[nH]c(C)cc1C` [Obatoclax mesylate (GX15-070)], the cell viability is 23.4%. For `O=C(O)CC(C(=O)O)n1c(O)c(C2=c3cc(Br)ccc3=NC2=O)sc1=S` (stereo not given) the value was 97.7%; for `COc1cc(NS(=O)(=O)c2ccc(N)cc2)nc(OC)n1` [Sulphadimethoxine], 91.3%.

Regarding `NC(=O)[C@@H]1CCCN1C(=O)[C@H](Cc1c[nH]cn1)NC(=O)[C@@H]1CCC(=O)N1` [Protirelin], the cell viability was determined as 99.2%. For the molecule `COC(=O)c1cc(OC)c(O)c(OC)c1` [Methyl syringate], the cell viability stood at 94%. For the molecule `N=c1ccn2c(n1)O[C@H]1[C@H](O)[C@@H](CO)O[C@H]12` [Cyclocytidine HCl], the cell viability was found to be 27.8%.

Take `O=P(O)(O)C(O)(Cc1cccnc1)P(=O)(O)O` [Risedronate sodium]: the cell viability was determined as 88.9%. The value for `CN(C)CCOc1ccc(-c2nc(-c3ccncc3)c(-c3ccc4c(c3)CC/C4=N\O)[nH]2)cc1` was 11.5%; that for `COC(=O)C1=C(C)NC(C)=C(C(=O)OCCN2CCN(C(c3ccccc3)c3ccccc3)CC2)C1c1cccc([N+](=O)[O-])c1` (stereo not given) [Manidipine (Manyper)] was 60.2%; that for `COC1CCN(C(=O)c2cc(Cc3n[nH]c(=O)c4ccccc34)ccc2F)CC1` was 81.5%.

`C=C1C[C@@]23CC[C@H]4[C@@](C)(CCC[C@@]4(C)C(=O)O[C@@H]4O[C@H](CO)[C@@H](O)[C@H](O)[C@H]4O)[C@@H]2CC[C@]1(O[C@@H]1O[C@H](CO)[C@@H](O)[C@H](O)[C@H]1O[C@@H]1O[C@H](CO)[C@@H](O)[C@H](O)[C@H]1O)C3` [Stevioside]: the cell viability came to 111%.

As to `Cc1cc(=O)oc2ccc(O)cc12` [6-Hydroxy-4-methylcoumarin], the cell viability is 107%. For `COC1C(O)C(O)C(O)C(O)C1O` (stereo not given) [Sequoyitol] the value was 110%.

As to `CC1(C)O[C@@H]2C[C@H]3[C@@H]4CCC5=CC(=O)C=C[C@]5(C)[C@@]4(F)[C@@H](O)C[C@]3(C)[C@]2(C(=O)CO)O1` [Triamcinolone Acetonide], the cell viability is 107%.

For `COc1ccc(C(C)=O)c(O)c1` [Paeonol (Peonol)], the cell viability amounted to 104%.

Consider `COc1cccc(/C=N/N(C(=O)C(F)(F)F)c2ccc(C)cc2C)c1`, for which the cell viability amounted to 83.5%.

With `C=C1C(=O)[C@]23[C@H](O)[C@H]1CC[C@H]2[C@@]12CO[C@]3(O)[C@@H](O)[C@@H]1C(C)(C)CC[C@@H]2O` [Oridonin (Isodonol)], the cell viability turned out to be 37.5%.

As to `CN(CCOc1ccc(CC2SC(=O)NC2=O)cc1)c1ccccn1` (stereo not given) [Rosiglitazone maleate], the cell viability was determined as 102%. Turning to `CC(C)C[C@@H]1NC(=O)[C@@H](C(C)C)NC(=O)[C@@H]2CCCN2C(=O)[C@@H](CC(=O)O)NC(=O)[C@@H](Cc2c[nH]c3ccccc23)NC1=O`, the cell viability was determined as 101%.

As to `Cc1cc(Nc2ncc3c(n2)N(C)C(=O)N(c2cc(NC(=O)c4cccc(C(F)(F)F)c4)ccc2C)C3)n(C)n1` [Pluripotin (SC1)], the cell viability came out at 22.1%.

As to `C[C@]12C=CC(=O)C=C1CC[C@H]1[C@@H]3C[C@@H](O)[C@](O)(C(=O)CO)[C@@]3(C)C[C@H](O)[C@@]12F` [Triamcinolone (Aristocort)], the cell viability came out at 100%. As to `O=C(O)CCC(=O)O` [Succinic acid], the cell viability was 83.8%.

On to `CCOP(=O)(OCC)C(=Cc1cc(C(C)(C)C)c(O)c(C(C)(C)C)c1)P(=O)(OCC)OCC`, for which the cell viability amounted to 90.4%.

Take `O=C(/C=C/C=C/c1ccc2c(c1)OCO2)N1CCCCC1` [Piperine (1-Piperoylpiperidine)]: the cell viability was 92.7%. The value for `Cc1cc(=O)n(-c2ccccc2)n1C` [Antipyrine] was 86.2%; that for `CC(=O)OC(CC(C)C1=C2CC(O)C3C4(C)CCC(=O)C(C)(C)C4CCC3(C)C2(C)CC1)C1OC1(C)C` (stereo not given) [Alisol B Acetate] was 68.4%. For `CC(=O)Nc1ccccc1` [Acetanilide (Antifebrin)] the value was 106%; for `CCS(=O)(=O)N1CC(CC#N)(n2cc(-c3ncnc4[nH]ccc34)cn2)C1`, 111%. In the case of `O=C(O)[C@H]1O[C@@H](Oc2cc3oc(-c4ccc(O)cc4)cc(=O)c3c(O)c2O)[C@H](O)[C@@H](O)[C@@H]1O` [Scutellarin], the cell viability was 100%. The value for `Cc1cc(S(=O)(=O)O)c2c(C)ccc(C(C)C)cc1-2` [Sodium gualenate] was 100%; that for `O=C(Nc1ccc(OC(F)(F)Cl)cc1)c1cnc(N2CC[C@@H](O)C2)c(-c2cc[nH]n2)c1` [Asciminib (ABL001)] was 68.4%. For the molecule `Nc1[nH]c(=O)ncc1Br` [5-Bromocytosine], the cell viability came out at 101%. On to `CC[C@H](C)C(=O)O[C@H]1C[C@@H](C)C=C2C=C[C@H](C)[C@H](CC[C@@H]3C[C@@H](O)CC(=O)O3)[C@H]21` [Lovastatin (Mevacor)], for which the cell viability was found to be 74%. The value for `CO/N=C(\C(=O)N[C@@H]1C(=O)N2C(C(=O)[O-])=C(C[N+]3(C)CCCC3)CS[C@H]12)c1csc(N)n1` [Cefepime Dihydrochloride Monohydrate] was 96.3%; that for `CC(=O)OC(C)C(C)C(=O)OCC12C3CC(C)(C)[C@H](O[C@@H]1C[C@]1(C)C3=CCC3C4(C)CCC(O[C@@H]5O[C@H](C(=O)O)[C@@H](O[C@H]6O[C@H](CO)[C@@H](O)[C@H](O)[C@H]6O)[C@H](O)[C@H]5O[C@@H]5OC[C@@H](O)[C@H](O)[C@H]5O)[C@](C)(CO)C4CCC31C)C2O` (stereo not given in full) [Sodium Aescinate] was 95.5%; that for `C[C@H]1C[C@H]2[C@@H]3C[C@H](F)C4=CC(=O)C=C[C@]4(C)[C@@]3(F)[C@@H](O)C[C@]2(C)[C@@]1(O)C(=O)CO` [Diflorasone] was 109%.

In the case of `Oc1ccc(CC2NCCc3cc(O)c(O)cc32)cc1` (stereo not given) [Higenamine hydrochloride], the cell viability is 105%. Consider `CC(C)(C)[N+]([O-])=Cc1ccc(S(=O)(=O)O)cc1S(=O)(=O)O` [NXY-059 (Disufenton sodium)], for which the cell viability came to 109%. For `CN1CCC(=C2c3ccccc3CCc3sccc32)CC1` [Pizotifen malate], the cell viability came to 76.9%.
